Measured values from PubChem BioAssay.
Activity calls are given as the source filed them.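 Rule for the calls, unless noted: active = visually confirmed hit in the image check and inhibition above 20%; inconclusive = visually confirmed hit but inhibition not above 20%; inactive = no visual hit in the image check.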

Key:
[1] = inhibitors of TNFa-induced NFkB p65 translocation, primary screen, imaging, HUVEC, MLSMR starter and 10KST1 sets (AID 438;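 active = inhibition above 20% together with a positive visual image hit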;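 note: compound added about 3h40 before a 20 min TNFalpha stimulation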;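 for inhibition: signal is the nuclear over cytoplasmic p65 intensity ratio per well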); details: HUVEC TNFa-induced p65 nuclear translocation; cell count: measured here: nuclei count (cytotoxicity indicator), at 2.08 µM; inhibition: at 2 µM, stronger effect = higher value, 0% TNFa-plus-vehicle, 100% no-TNFa wells
[2] = reduction of polyQ htt aggregates in cells – imaging, exon1htt(103Q)mCFP cells, high-content imaging, primary screen (AID 483;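 active = visual image review flags a hit and inhibition of aggregation exceeds 20%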;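 note: compound exposure lasted 3 days before fixation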;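 for nuclei count: percent of the per-plate median nuclei count of sample wells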); details: exon1htt(103Q)mCFP cell line, aggregate imaging, at 2 µM; inhibition of aggregation: stronger effect = higher value; nuclei count: measured here: cell count, toxicity
[3] = endothelial E-selectin expression blockers – imaging, HUVEC, immunofluorescence, MLSMR starter and 10KST1 sets, primary screen (AID 487); details: HUVEC TNFalpha-induced E-selectin immunofluorescence imaging, at 2 µM; inhibition: stronger effect = higher value; nuclei count: measured here: cell number, toxicity;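 for inhibition: signal is fraction of cell area covered by stained E-selectin grains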;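 for nuclei count: 100% = median nuclei count of all wells on the same plate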
[4] = Primary imaging screen for DUSP6 inhibitors that restore phospho-Erk in transfected HeLa cells, chemical complementation (AID 609;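 active = compounds giving at least 50% inhibition in the cell-based MKP-3 phosphatase rescue imaging test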;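 for inhibition: phospho-Erk level distribution per well compared with pooled transfected vehicle control wells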); details: HeLa MKP-3 transfected, phospho-Erk imaging KS statistic, at 10 µM, cells stimulated with TPA for 15 min
[5] = biological target: Dual specificity protein phosphatase 6 (Homo sapiens) (UniProt Q16828); experiment: as above; details: HeLa MKP-3 transfected, phospho-Erk imaging KS statistic; at 10 µM; stronger effect = higher value; cells stimulated with TPA for 15 min
Sequence of Dual specificity protein phosphatase 6 (Homo sapiens) (Q16828 whole entry, looked up): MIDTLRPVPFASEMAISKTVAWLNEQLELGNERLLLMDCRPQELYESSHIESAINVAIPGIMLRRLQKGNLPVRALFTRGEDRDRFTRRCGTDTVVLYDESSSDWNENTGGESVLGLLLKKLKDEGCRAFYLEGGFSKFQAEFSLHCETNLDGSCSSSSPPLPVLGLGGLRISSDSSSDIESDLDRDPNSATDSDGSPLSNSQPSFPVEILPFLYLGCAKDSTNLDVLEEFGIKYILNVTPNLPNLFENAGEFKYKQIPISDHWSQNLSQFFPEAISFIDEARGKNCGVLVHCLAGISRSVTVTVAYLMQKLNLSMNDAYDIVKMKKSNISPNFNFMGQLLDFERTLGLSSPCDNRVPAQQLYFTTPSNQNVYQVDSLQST

[6] = biological target: Voltage-gated potassium channel subunit beta-2 (Rattus norvegicus) (UniProt P62483); experiment: inhibitors of rat Kvbeta2 reductase activity – biochemical, NADPH fluorescence, primary screen (AID 622;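 active = fluorescence slope higher than the sample average by over 3 SD, cut at about -0.22 in these data, passing the limit was not always enough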;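 note: slope of raw intensity against log time taken from 70 to 1610 s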); details: recombinant KvBeta, 4-cyanobenzaldehyde reduction, at 10 µM, stronger effect = higher value
Sequence of Voltage-gated potassium channel subunit beta-2 (Rattus norvegicus) (P62483 whole entry, looked up): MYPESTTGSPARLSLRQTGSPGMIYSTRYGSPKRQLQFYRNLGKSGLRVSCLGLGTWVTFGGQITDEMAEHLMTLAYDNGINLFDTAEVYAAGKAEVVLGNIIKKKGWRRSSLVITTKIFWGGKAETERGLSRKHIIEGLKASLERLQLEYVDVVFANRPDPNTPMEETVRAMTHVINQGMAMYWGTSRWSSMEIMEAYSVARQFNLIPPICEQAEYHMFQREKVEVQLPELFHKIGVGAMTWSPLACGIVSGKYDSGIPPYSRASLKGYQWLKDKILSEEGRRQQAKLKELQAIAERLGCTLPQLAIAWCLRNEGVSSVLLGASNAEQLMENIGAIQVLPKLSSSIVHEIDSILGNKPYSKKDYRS

[7] = biological target: Voltage-gated potassium channel subunit beta-2 (Rattus norvegicus) (UniProt P62483); experiment: enhancers of rat Kvbeta2 NADPH turnover – biochemical, NADPH fluorescence, primary screen (AID 623;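 active = NADPH fluorescence slope more negative than the mean of all samples by about 3 SD, 99.7% confidence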;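 note: fluorescence intensity change per second fitted from 20 to 320 s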); details: Recombinant KvBeta, NADPH fluorescence decrease slope, 10 min; at 10 µM; stronger effect = lower value
[8] = biological target: Alpha-2C adrenergic receptor (Homo sapiens) (UniProt P18825); experiment: compounds altering alpha2C-coupled GIRK flux – cell-based, HEK293 alpha2C/GIRK1/2, thallium flux, primary screen (AID 624;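 active = fluorescence slope after compound addition differing from the mean of all screened samples at 99.7% confidence, in either direction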;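 note: slope of fluorescence ratio to pre-addition baseline per second over 15 to 24 s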); details: thallium flux BTC fluorescence, at 10 µM, actives lie on both sides
Sequence of Alpha-2C adrenergic receptor (Homo sapiens) (P18825 whole entry, looked up): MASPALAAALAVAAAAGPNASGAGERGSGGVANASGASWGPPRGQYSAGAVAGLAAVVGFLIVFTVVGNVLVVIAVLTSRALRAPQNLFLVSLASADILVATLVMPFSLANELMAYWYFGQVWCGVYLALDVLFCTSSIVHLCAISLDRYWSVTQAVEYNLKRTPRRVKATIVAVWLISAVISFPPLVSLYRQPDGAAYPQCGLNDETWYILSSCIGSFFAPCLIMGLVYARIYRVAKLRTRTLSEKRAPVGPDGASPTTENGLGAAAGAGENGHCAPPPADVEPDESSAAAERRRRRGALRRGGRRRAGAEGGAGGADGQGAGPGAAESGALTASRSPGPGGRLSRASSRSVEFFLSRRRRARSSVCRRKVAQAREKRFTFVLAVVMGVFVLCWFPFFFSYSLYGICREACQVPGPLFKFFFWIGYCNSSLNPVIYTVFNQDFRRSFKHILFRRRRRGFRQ

[9] = inhibitors of larval lipid processing in zebrafish, primary screen, whole organism, PED6 fluorescence, gall bladder and intestine (AID 686;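 active = a full or partial loss of lipid-probe fluorescence in the fish gall bladder, intestine or both, judged by eye; inactive = no fluorescence loss, or compound toxic to the fish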;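 note: larvae 5 to 7 days old with five fish per well; signal comes from phospholipase A2 cleavage of quenched PED6 carried via bile; overnight exposure to compound and PED6 before scoring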); details: Zebrafish larvae PED6 lipid processing, fluorescence scoring; screened at 20 µM (by protocol)
[10] = loss of swimming-algae plug formation – whole organism, Chlamydomonas reinhardtii, WT vs cilia-less mutant, absorbance, 96-well, primary screen (AID 463189;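 active = inhibition at or above 50% relative to wild type and mutant plate controls; inactive = inhibition below 50%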;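 note: 0% = wild type cc124 cells in DMSO and 100% = ciliumless bld1 mutant cells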); details: Chlamydomonas reinhardtii gravitaxis, OD600 absorbance, 2 days; at 10 µM; stronger effect = higher value
[11] = blockers of RIG-like receptor reporter activation – cell-based, Sendai virus stimulus, luciferase, 10K MLSCN set, TLR/RLR signaling modifier project, primary screen (AID 602276;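 active = inhibition at or above 50% at 10 µM; inactive = inhibition below 50%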;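 note: firefly luciferase from ISG56 promoter only with Renilla not read in this screen; 0% = Sendai virus plus DMSO and 100% = medium plus DMSO without virus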); details: HEK293 RL24 IRF3 luciferase reporter, at 10 µM, stronger effect = higher value
[12] = TLR3 IRF3 reporter activation blockers – cell-based, poly I:C stimulus, luciferase, 10K MLSCN set, primary screen (AID 602277;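 active = inhibition of the reporter signal at or above 50%; inactive = inhibition below 50%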); details: HEK293-TLR3 RL24 IRF3 luciferase reporter, at 10 µM, stronger effect = higher value
[13] = measured here: cell density z-score
[14] = measured here: nuclear c-Myc green intensity z-score
[15] = measured here: nuclear pErk red intensity z-score, stronger effect = higher value

SMILES	cell count [1]	inhibition [1]	inhibition of aggregation [2]	nuclei count [2] [%]	inhibition [3]	nuclei count [3] [%]	z-score [4, 13]	z-score [4, 14]	z-score [4, 15]	inhibition [5]	fluorescence slope [6]	NADPH fluorescence slope [7]	slope [8]	outcome [9]	inhibition [10]	inhibition [11]	inhibition [12]
Cc1c(CCC#N)c(N2CCN(C3CCCCC3)CC2)n2c(nc3ccccc32)c1C#N	433	-14.4% (inactive)	14.6% (inactive)	98.9	-38.1% (inactive)	128	0.167	-0.385	-0.671	13.7% (inactive)	-0.236 (inactive)	-5.2e-06 (inactive)	0.00599 (inactive)	inactive	8.11% (inactive)	19.2% (inactive)	17.3% (inactive)
CCOC(=O)c1[nH]c2ccccc2c1NC(=O)CCN1CCN(C(=O)OCC)CC1	626	-1.9% (inactive)	-2.8% (inactive)	104	1% (inactive)	144	-1.64	0.13	1.55	-5.26% (inactive)	-0.344 (inactive)	-4.4e-05 (inactive)	0.00527 (inactive)	inactive	-5.66% (inactive)	14.7% (inactive)	19.4% (inactive)
CCOC(=O)C1CSc2[nH]c(=O)sc2C1c1ccccc1 (stereo not given)	537	-1.3% (inactive)	-4% (inactive)	126	-19.3% (inactive)	144	0.417	-0.0363	0.692	-1.12% (inactive)	-0.378 (inactive)	-6.9e-05 (inactive)	0.00596 (inactive)	inactive	-4.31% (inactive)	5.91% (inactive)	99.1% (active)
C[C@]12CC[C@@H]3c4ccc(O[C@@H]5O[C@H](C(=O)O)[C@@H](O)[C@H](O)[C@H]5O)cc4CC[C@H]3[C@@H]1C[C@@H](O)[C@@H]2O	606	-2.6% (inactive)	-0.5% (inactive)	90.1	-146% (inactive)	127	0.0825	-0.52	-0.309	1.48% (inactive)	-0.487 (inactive)	-4.1e-05 (inactive)	0.00431 (inactive)	inactive	-2.21% (inactive)	15% (inactive)	32.3% (inactive)
N#Cc1c(N)n(CCOC(=O)c2cccc(Br)c2)c2nc3ccccc3nc12	592	0.6% (inactive)	-46.7% (inactive)	75.5	-20.6% (inactive)	108	1.33	-2.21	-0.755	-1.12% (inactive)	-0.434 (inactive)	-0.000171 (inactive)	0.00581 (inactive)	inactive	15.2% (inactive)	16.3% (inactive)	30.6% (inactive)
CSc1ccccc1NC(=O)c1c(Br)cnn1C	559	-4.3% (inactive)	33.5% (active)	58.2	26.1% (inactive)	130	-0.962	-0.8	0.479	-2.47% (inactive)	-0.453 (inactive)	-5.8e-06 (inactive)	0.00569 (inactive)	inactive	4.29% (inactive)	5.4% (inactive)	4.72% (inactive)
CCNC(=O)N(C(=O)NCC)n1c(C)nnc1C	615	-11.1% (inactive)	16.9% (inactive)	96.4	28.7% (inactive)	130	-1.98	1.53	-0.158	1.12% (inactive)	-0.413 (inactive)	-6e-05 (inactive)	0.00476 (inactive)	inactive	11% (inactive)	9.47% (inactive)	14% (inactive)
CCCC(=O)O[C@]1(C(=O)CCl)[C@@H](C)C[C@H]2[C@@H]3CCC4=CC(=O)C=C[C@]4(C)[C@@]3(F)C(=O)C[C@@]21C	614	-3.2% (inactive)	-2.9% (inactive)	63.4	-61.7% (inactive)	120	0.0825	0.587	-0.866	19.2% (inactive)	-0.535 (inactive)	-7e-05 (inactive)	0.00401 (inactive)	inactive	47.7% (inactive)	-12.4% (inactive)	-5.01% (inactive)
CCCCOc1ccc(-c2nnc(N)s2)cc1	634	-17.7% (inactive)	-7.4% (inactive)	104	-23.7% (inactive)	146	-0.283	0.709	0.136	-15% (inactive)	-0.405 (inactive)	-6.4e-05 (inactive)	0.00759 (inactive)	inactive	2.26% (inactive)	-42.6% (inactive)	-89.4% (inactive)
COc1cccc(OC)c1C(=O)N1CCN(S(=O)(=O)c2ccc(C)cc2)CC1	565	-7.5% (inactive)	12.9% (inactive)	104	-232% (inactive)	135	-0.228	-1.25	0.112	5.57% (inactive)	-0.382 (inactive)	1.3e-06 (inactive)	0.0062 (inactive)	inactive	-1.26% (inactive)	5.77% (inactive)	18% (inactive)
